# According to the supplement of paper PMC8728848:
# The full list was thinned out, with the strongest signals kept by preference.
# B1: Surfactant Protein D (Human); Neck + Carbohydrate Recognition Domain (NCRD) (Homo sapiens) (protein)
# chain: MLLFLLSALVLLTQPLGYLEAEMKTYSHRTMPSACTLVMCSSVESGLPGRDRDGREGPRGEKGDPGLPGAAGQAGMPGQAGPVGPKGDNGSVGEPGPKGDTGPSGPPGPPGVPGPAGREGALGKQGNIGPQGKPGPKGEAGPKGEVGAPGMQGSAGARGLAGPKGERGVPGERGVPGNTGAAGSAGAMGPQGSPGARGPPGLKGDKGIPGDKGAKGESGLPDVASLRQQVEALQGQVQHLQAAFSQYKKVELFPNGQSVGEKIFKTAQFVKPFTEAQLLCTQAGGQLASPRSAAENAALQQLVVAKNEAAFLSMTDSKTEGKFTYPTGESLVYSNWAPGEPNDDGGSEDCVEIYTNGKWNDRACGEKRLVVCEF
# Legend:
# Test in all cases: glycan array binding signal (z-score within array); higher = stronger binding
# Conditions in all cases: glycan notation: IUPAC condensed, linker removed; mutation: F335Y
# [1] = target: Fuc(a1-2)Gal(b1-3)GalNAc(b1-3)Gal
# Method in brief: (§1)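 Arrays were curated from the Consortium for Functional Glycomics database, 3228 in total, and kept only where the protein sequence was available. Binding is expressed as a within-array Z-score. This score was averaged across arrays of the same protein sequence at different concentrations or buffers and across linkers, and negative values can be read as non-binding.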
# [2] = target: Fuc(a1-2)Gal(b1-3)GalNAc(b1-4)[Neu5Ac(a2-3)]Gal(b1-4)Glc
# Method in brief: as §1
# [3] = target: Fuc(a1-3)[Gal(b1-4)]GlcNAc(b1-4)Gal(b1-4)[Fuc(a1-3)]GlcNAc
# Method in brief: as §1
# Gal(a1-6)Glc = target: Gal(a1-6)Glc
# Method in brief: as §1
# [4] = target: Gal(b1-3)[GlcNAc(b1-6)]GalNAc
# Method in brief: as §1
# [5] = target: Gal(b1-4)GlcNAc(b1-3)GalNAc
# Method in brief: as §1
# Gal6S(b1-4)Glc6S = target: Gal6S(b1-4)Glc6S
# Method in brief: as §1
# [6] = target: GlcNAc(b1-2)Gal(b1-3)GalNAc
# Method in brief: as §1
# GlcNAc(b1-3)Gal = target: GlcNAc(b1-3)Gal
# Method in brief: as §1
# GlcNAc(b1-3)GalNAc = target: GlcNAc(b1-3)GalNAc
# Method in brief: as §1
# GlcNAc(b1-3)Man = target: GlcNAc(b1-3)Man
# Method in brief: as §1
# [7] = target: Man(a1-2)Man(a1-2)Man(a1-6)[Man(a1-3)]Man
# Method in brief: as §1
# [8] = target: Man(a1-2)Man(a1-3)[Man(a1-2)Man(a1-6)]Man
# Method in brief: as §1
# [9] = target: Man(a1-2)Man(a1-3)[Man(a1-2)Man(a1-6)]Man(a1-6)[Man(a1-2)Man(a1-2)Man(a1-3)]Man
# Method in brief: as §1
# [10] = target: Man(a1-2)Man(a1-6)[Man(a1-3)]Man(a1-6)[Man(a1-2)Man(a1-2)Man(a1-3)]Man(b1-4)GlcNAc(b1-4)GlcNAc
# Method in brief: as §1
# [11] = target: Man(a1-3)[Man(a1-6)]Man(a1-6)[Man(a1-2)Man(a1-3)]Man(b1-4)GlcNAc(b1-4)GlcNAc
# Method in brief: as §1
# [12] = target: Man(a1-3)[Man(a1-6)]Man(a1-6)[Man(a1-3)]Man
# Method in brief: as §1
# [13] = target: Neu5Ac(a2-3)Gal(b1-3)GalNAc
# Method in brief: as §1
# [14] = target: Neu5Ac(a2-3)Gal(b1-4)GlcNAc(b1-6)[Neu5Ac(a2-3)Gal(b1-3)]GalNAc
# Method in brief: as §1
# [15] = target: Neu5Ac(a2-6)Gal(b1-4)GlcNAc(b1-3)Gal(b1-4)[Fuc(a1-3)]GlcNAc(b1-3)Gal(b1-4)[Fuc(a1-3)]GlcNAc
# Method in brief: as §1
binder,measurement,setting,value
B1,glycan array binding signal (z-score),[1],-0.184
same,glycan array binding signal (z-score),[2],-0.189
same,glycan array binding signal (z-score),[3],-0.183
same,glycan array binding signal (z-score),Gal(a1-6)Glc,-0.189
same,glycan array binding signal (z-score),[4],-0.185
same,glycan array binding signal (z-score),[5],-0.191
same,glycan array binding signal (z-score),Gal6S(b1-4)Glc6S,-0.187
same,glycan array binding signal (z-score),[6],-0.189
same,glycan array binding signal (z-score),GlcNAc(b1-3)Gal,-0.18
same,glycan array binding signal (z-score),GlcNAc(b1-3)GalNAc,-0.193
same,glycan array binding signal (z-score),GlcNAc(b1-3)Man,-0.187
same,glycan array binding signal (z-score),[7],5.87
same,glycan array binding signal (z-score),[8],7.66
same,glycan array binding signal (z-score),[9],7.37
same,glycan array binding signal (z-score),[10],5.84
same,glycan array binding signal (z-score),[11],7.18
same,glycan array binding signal (z-score),[12],3.93
same,glycan array binding signal (z-score),[13],-0.19
same,glycan array binding signal (z-score),[14],-0.178
same,glycan array binding signal (z-score),[15],-0.122
